# Test results taken from article PMC7862700, “An all-to-all approach to the identification of sequence-specific readers for epigenetic DNA modifications on cytosine”.
# Columns and labels:
# Experiment in all cases: DAPPL (digital affinity profiling via proximity ligation, sequencing); 10 mM Tris-HCl pH 7.5, 50 mM NaCl, 1 mM DTT, 4% glycerol, room temperature, 30 min; GST-TFs on glutathione beads, 16-mer random dsDNA library, 0.1% formaldehyde crosslink after washing; high values mean tight binding
# FLI1 = molecular target: T1, FLI1 (Homo sapiens, UniProt Q01543 1-452); conditions: protein: recombinant; tags: N-terminal GST; dsDNA, one strand shown
# T1 sequence: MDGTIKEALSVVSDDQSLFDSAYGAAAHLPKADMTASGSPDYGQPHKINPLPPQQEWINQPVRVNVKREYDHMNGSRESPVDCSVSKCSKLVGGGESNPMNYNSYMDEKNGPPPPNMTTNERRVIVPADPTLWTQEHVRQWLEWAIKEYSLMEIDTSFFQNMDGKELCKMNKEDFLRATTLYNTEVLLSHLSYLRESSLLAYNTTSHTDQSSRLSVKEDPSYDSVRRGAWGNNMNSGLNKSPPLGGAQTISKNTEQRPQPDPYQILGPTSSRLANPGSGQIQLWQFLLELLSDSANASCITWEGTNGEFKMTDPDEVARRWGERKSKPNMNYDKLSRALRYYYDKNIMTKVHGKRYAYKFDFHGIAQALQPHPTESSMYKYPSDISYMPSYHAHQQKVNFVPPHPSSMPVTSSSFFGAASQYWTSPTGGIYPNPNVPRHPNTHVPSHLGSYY
# Outline: (§1)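 Human transcription factors carrying a GST fusion were produced in yeast, bound to glutathione beads, tagged with DNA barcodes and pooled together with a tag-only sample. Each pool was held with 200 nmole of a random double-stranded 16-mer DNA library in Tris/NaCl/DTT/glycerol buffer for 30 min at room temperature, then washed, crosslinked in 0.1% formaldehyde, proximity-ligated with BsaI/T4 ligase (1 h, 37 °C), PCR-amplified and sequenced on an Illumina NextSeq500. Binding signal is the read frequency of each hexamer for a given factor divided by its frequency in the tag-only sample.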
# ELK1 = molecular target: T2, ELK1 (Homo sapiens, UniProt P19419 1-428); conditions: protein: recombinant; tags: N-terminal GST; dsDNA, one strand shown
# T2 sequence: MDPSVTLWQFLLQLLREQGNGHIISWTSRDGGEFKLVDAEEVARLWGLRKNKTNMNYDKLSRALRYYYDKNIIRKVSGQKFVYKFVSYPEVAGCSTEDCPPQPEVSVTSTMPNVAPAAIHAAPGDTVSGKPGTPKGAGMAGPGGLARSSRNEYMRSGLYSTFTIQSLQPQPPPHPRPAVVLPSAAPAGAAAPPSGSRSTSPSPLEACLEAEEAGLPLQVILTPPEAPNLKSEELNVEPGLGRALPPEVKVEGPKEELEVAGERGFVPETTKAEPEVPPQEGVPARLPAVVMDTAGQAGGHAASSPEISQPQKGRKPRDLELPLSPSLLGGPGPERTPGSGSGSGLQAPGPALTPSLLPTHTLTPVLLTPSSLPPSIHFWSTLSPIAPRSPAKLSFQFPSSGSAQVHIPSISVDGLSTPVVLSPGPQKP
# Outline: as §1
# GABPA = molecular target: T3, GABPA (Homo sapiens, UniProt Q06546 1-454); conditions: protein: recombinant; tags: N-terminal GST; dsDNA, one strand shown
# T3 sequence: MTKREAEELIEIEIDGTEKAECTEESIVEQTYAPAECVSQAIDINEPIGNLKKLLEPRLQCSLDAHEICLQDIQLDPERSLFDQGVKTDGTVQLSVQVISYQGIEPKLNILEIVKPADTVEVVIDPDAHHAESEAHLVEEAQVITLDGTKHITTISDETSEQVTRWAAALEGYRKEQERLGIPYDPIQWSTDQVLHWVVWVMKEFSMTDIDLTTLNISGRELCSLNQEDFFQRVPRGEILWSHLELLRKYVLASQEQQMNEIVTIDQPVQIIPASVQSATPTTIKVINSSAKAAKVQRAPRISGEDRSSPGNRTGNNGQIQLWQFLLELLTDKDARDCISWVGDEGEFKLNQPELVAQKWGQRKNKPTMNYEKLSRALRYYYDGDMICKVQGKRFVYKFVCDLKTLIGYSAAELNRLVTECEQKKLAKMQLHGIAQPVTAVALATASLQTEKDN
# Outline: as §1
# ERG = molecular target: T4, ERG (Homo sapiens, UniProt P11308 1-479); conditions: protein: recombinant; tags: N-terminal GST; dsDNA, one strand shown
# T4 sequence: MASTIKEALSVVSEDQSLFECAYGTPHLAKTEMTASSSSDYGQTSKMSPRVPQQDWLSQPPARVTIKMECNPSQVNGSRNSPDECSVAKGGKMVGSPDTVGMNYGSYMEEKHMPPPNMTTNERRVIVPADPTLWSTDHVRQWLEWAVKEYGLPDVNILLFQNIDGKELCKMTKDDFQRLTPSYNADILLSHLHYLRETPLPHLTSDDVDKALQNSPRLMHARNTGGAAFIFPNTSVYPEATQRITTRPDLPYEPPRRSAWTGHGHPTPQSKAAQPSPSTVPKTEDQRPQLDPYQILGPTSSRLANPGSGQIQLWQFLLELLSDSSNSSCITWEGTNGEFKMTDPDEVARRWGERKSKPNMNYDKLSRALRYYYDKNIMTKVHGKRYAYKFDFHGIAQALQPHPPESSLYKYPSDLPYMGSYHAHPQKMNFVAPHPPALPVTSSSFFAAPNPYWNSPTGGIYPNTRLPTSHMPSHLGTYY
# Outline: as §1
# ELF1 = ELF1 (Homo sapiens, UniProt P32519 1-619); conditions: protein: recombinant; tags: N-terminal GST; dsDNA, one strand shown
# Sequence of ELF1 (P32519 whole entry): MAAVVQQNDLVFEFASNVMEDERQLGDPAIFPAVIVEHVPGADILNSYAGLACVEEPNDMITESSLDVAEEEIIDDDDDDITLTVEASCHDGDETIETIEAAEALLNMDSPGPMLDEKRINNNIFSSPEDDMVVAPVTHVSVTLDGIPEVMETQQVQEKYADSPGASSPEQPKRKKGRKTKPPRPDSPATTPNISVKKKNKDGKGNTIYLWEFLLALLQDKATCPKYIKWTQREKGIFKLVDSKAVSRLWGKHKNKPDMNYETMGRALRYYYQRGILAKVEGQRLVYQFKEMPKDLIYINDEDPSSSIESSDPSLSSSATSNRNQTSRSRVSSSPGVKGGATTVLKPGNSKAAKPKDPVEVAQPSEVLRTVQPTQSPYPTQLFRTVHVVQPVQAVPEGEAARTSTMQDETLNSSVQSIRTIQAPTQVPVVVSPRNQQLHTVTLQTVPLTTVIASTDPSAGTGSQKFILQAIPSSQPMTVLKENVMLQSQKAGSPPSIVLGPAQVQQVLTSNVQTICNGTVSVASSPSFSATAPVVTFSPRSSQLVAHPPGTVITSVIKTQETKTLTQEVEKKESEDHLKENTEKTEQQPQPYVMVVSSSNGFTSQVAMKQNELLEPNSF
# Outline: as §1
# EHF = molecular target: T5, EHF (Homo sapiens, UniProt Q9NZC4 1-300); conditions: protein: recombinant; tags: N-terminal GST; dsDNA, one strand shown
# T5 sequence: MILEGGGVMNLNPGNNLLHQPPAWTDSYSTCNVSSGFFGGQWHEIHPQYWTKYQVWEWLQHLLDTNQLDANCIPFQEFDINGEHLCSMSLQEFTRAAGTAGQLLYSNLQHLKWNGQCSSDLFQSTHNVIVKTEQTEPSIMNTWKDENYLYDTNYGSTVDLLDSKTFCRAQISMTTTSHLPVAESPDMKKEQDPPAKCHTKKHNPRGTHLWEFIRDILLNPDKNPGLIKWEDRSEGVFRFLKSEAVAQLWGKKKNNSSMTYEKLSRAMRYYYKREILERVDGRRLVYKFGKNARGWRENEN
# Outline: as §1
# SPI1 = SPI1 (Homo sapiens, UniProt P17947 1-270); conditions: protein: recombinant; tags: N-terminal GST; dsDNA, one strand shown
# Outline: as §1
# SPIB = SPIB (Homo sapiens, UniProt Q01892 1-262); conditions: protein: recombinant; tags: N-terminal GST; dsDNA, one strand shown
# Sequence of SPIB (Q01892 whole entry): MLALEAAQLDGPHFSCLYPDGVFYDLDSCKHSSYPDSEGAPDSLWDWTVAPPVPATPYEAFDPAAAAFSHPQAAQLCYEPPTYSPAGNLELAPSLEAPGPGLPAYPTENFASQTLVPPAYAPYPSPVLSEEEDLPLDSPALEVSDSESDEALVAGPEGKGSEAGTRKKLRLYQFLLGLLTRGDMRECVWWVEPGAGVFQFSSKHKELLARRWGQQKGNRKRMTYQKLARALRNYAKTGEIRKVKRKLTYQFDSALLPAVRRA
# Outline: as §1
# ELK3 = molecular target: T6, ELK3 (Homo sapiens, UniProt P41970 1-407); conditions: protein: recombinant; tags: N-terminal GST; dsDNA, one strand shown
# T6 sequence: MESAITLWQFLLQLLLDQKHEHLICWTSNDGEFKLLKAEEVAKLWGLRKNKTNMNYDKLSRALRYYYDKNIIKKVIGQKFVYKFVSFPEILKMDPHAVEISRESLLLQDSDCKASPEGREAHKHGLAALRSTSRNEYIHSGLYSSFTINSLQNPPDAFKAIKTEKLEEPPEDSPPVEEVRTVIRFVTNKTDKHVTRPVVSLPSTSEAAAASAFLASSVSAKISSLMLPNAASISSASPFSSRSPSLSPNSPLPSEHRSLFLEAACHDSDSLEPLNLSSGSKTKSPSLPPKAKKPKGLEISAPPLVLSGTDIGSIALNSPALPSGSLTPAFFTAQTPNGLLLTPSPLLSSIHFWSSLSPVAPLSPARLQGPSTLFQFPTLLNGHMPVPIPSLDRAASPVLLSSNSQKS
# Outline: as §1
# FEV = molecular target: T7, FEV (Homo sapiens, UniProt Q99581 1-238); conditions: protein: recombinant; tags: N-terminal GST; dsDNA, one strand shown
# T7 sequence: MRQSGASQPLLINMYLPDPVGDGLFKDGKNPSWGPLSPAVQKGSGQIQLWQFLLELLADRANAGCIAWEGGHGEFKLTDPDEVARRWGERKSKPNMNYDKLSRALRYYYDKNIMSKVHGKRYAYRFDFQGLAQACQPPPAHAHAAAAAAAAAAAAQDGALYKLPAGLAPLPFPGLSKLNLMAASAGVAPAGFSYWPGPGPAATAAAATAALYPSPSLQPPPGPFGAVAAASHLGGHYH
# Outline: as §1
# ETV5 = ETV5 (Homo sapiens, UniProt P41161 1-510); conditions: protein: recombinant; tags: N-terminal GST; dsDNA, one strand shown
# Sequence of ETV5 (P41161 whole entry): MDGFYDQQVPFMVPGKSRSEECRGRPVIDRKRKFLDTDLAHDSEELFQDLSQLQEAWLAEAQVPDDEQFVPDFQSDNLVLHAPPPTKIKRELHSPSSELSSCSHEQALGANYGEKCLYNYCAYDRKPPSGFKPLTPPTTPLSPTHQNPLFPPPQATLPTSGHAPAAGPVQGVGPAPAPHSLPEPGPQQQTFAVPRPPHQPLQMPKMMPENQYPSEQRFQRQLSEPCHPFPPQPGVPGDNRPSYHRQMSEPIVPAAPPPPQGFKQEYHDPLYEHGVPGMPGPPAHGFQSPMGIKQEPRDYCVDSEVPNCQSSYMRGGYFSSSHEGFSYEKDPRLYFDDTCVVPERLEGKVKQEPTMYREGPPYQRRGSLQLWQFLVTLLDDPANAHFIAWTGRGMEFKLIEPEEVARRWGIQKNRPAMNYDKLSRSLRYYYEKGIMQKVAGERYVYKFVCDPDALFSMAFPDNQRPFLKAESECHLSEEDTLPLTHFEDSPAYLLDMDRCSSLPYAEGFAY
# Outline: as §1
# HSF1 = HSF1 (Homo sapiens, UniProt Q00613 1-529); conditions: protein: recombinant; tags: N-terminal GST; chain copies: 3; dsDNA, one strand shown
# Sequence of HSF1 (Q00613 whole entry): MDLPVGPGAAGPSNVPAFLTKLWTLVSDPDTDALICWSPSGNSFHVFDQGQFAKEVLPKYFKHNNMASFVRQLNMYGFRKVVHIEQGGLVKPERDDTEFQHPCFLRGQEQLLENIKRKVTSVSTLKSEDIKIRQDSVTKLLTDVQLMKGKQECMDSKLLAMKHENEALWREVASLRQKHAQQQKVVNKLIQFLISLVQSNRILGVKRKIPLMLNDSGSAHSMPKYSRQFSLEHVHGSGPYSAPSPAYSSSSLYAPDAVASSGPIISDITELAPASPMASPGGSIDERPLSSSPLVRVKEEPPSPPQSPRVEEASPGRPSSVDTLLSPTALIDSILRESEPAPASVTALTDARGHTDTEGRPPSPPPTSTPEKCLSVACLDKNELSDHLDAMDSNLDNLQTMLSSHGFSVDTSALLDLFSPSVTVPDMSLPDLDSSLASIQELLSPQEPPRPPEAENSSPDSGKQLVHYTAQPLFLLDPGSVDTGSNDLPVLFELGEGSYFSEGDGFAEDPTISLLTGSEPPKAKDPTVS
# Outline: as §1
# SPIC = molecular target: T8, SPIC (Homo sapiens, UniProt Q8N5J4 1-248); conditions: protein: recombinant; tags: N-terminal GST; dsDNA, one strand shown
# T8 sequence: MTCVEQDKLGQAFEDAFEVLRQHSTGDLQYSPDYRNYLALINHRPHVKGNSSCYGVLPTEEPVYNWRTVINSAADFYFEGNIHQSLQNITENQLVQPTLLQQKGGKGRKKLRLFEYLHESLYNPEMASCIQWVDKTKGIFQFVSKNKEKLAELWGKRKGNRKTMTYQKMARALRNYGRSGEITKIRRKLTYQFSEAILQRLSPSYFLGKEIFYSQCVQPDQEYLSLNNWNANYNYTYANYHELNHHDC
# Outline: as §1
# ELF4 = ELF4 (Homo sapiens, UniProt Q99607 1-663); conditions: protein: recombinant; tags: N-terminal GST; dsDNA, one strand shown
# Sequence of ELF4 (Q99607 whole entry): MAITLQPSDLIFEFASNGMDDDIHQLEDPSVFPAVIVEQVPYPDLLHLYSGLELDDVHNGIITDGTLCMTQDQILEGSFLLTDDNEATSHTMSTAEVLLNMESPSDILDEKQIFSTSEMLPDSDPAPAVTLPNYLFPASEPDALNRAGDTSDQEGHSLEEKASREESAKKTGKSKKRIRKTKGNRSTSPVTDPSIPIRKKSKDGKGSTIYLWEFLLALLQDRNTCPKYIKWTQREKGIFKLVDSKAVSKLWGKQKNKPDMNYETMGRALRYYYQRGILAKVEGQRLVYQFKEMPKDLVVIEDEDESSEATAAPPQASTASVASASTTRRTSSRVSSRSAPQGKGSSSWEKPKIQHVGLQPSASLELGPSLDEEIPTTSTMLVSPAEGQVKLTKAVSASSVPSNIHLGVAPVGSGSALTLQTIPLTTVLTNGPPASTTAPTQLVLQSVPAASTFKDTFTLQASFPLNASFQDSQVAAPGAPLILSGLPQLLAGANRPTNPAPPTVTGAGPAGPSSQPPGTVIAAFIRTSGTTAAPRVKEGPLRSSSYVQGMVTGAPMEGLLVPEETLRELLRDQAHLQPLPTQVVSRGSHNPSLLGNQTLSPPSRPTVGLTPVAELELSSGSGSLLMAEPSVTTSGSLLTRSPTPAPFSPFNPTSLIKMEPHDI
# Outline: as §1
# ELK4 = molecular target: T9, ELK4 (Homo sapiens, UniProt P28324-2 1-405); conditions: protein: recombinant; tags: N-terminal GST; dsDNA, one strand shown
# T9 sequence: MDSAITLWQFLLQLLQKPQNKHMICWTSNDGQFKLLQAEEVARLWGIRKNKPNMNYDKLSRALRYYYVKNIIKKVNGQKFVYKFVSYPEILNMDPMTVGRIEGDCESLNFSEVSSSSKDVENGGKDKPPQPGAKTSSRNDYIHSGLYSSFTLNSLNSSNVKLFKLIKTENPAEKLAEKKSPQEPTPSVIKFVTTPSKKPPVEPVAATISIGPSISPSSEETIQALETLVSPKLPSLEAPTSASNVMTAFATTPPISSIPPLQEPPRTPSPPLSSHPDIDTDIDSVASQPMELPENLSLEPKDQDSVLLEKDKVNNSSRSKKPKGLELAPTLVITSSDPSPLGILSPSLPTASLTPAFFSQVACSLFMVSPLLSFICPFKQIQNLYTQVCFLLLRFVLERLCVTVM
# Outline: as §1
# ETV2 = molecular target: T10, ETV2 (Homo sapiens, UniProt O00321 1-342); conditions: protein: recombinant; tags: N-terminal GST; dsDNA, one strand shown
# T10 sequence: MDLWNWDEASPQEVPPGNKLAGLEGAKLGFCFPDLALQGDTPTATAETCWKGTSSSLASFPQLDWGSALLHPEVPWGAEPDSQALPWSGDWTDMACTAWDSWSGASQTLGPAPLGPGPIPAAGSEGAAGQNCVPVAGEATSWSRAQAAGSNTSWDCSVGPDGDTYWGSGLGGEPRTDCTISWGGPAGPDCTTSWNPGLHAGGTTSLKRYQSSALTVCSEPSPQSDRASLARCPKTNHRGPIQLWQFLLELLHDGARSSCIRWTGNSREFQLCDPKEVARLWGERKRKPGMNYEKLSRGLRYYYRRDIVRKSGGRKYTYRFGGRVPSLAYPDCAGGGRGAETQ
# Outline: as §1
# ELF3 = molecular target: T11, ELF3 (Homo sapiens, UniProt P78545 1-371); conditions: protein: recombinant; tags: N-terminal GST; dsDNA, one strand shown
# T11 sequence: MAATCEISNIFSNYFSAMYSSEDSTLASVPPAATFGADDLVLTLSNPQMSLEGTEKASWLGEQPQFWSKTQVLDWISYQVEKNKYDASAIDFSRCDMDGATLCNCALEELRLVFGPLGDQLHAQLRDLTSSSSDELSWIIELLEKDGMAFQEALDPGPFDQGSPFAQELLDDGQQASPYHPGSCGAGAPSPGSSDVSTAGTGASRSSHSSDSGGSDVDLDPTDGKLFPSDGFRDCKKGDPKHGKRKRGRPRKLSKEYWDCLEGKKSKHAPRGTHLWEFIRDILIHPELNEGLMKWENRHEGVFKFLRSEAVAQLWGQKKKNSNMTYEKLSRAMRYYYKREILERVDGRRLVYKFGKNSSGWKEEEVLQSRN
# Outline: as §1
# CRX = CRX (Homo sapiens, UniProt O43186 1-299); conditions: protein: recombinant; tags: N-terminal GST; dsDNA, one strand shown
# Sequence of CRX (O43186 whole entry): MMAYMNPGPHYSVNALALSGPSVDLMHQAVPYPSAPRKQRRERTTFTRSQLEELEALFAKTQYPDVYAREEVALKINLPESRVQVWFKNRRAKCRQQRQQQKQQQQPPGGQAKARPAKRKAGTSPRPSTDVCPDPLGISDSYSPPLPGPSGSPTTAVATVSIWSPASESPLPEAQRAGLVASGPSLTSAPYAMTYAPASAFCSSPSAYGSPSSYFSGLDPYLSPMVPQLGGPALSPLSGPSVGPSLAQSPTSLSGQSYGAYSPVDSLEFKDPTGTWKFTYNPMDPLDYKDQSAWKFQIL
# Outline: as §1
# ETV1 = ETV1 (Homo sapiens, UniProt P50549 1-477); conditions: protein: recombinant; tags: N-terminal GST; dsDNA, one strand shown
# Sequence of ETV1 (P50549 whole entry): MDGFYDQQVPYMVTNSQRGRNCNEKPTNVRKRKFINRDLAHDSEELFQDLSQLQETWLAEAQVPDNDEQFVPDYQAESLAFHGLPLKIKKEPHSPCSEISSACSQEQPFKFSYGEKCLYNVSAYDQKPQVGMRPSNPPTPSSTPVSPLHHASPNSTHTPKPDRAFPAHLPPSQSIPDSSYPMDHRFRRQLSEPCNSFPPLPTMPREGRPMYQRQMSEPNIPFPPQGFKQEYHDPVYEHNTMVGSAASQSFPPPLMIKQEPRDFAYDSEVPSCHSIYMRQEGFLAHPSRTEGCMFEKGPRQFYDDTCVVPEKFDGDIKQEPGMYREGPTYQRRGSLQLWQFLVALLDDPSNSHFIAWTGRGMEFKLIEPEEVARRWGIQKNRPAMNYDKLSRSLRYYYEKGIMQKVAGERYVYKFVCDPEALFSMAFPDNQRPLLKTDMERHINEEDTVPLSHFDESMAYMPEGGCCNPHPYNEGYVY
# Outline: as §1
sequence,measurement,setting,value
GCCCCT,binding signal,FLI1,"1.22 fold enrichment (6-mer frequency, TF over GST control)"
same,binding signal,ELK1,"1.2 fold enrichment (6-mer frequency, TF over GST control)"
same,binding signal,GABPA,"1.24 fold enrichment (6-mer frequency, TF over GST control)"
same,binding signal,ERG,"1.23 fold enrichment (6-mer frequency, TF over GST control)"
same,binding signal,ELF1,"1.37 fold enrichment (6-mer frequency, TF over GST control)"
same,binding signal,EHF,"1.43 fold enrichment (6-mer frequency, TF over GST control)"
same,binding signal,SPI1,"1.29 fold enrichment (6-mer frequency, TF over GST control)"
same,binding signal,SPIB,"1.21 fold enrichment (6-mer frequency, TF over GST control)"
same,binding signal,ELK3,"1.36 fold enrichment (6-mer frequency, TF over GST control)"
same,binding signal,FEV,"1.39 fold enrichment (6-mer frequency, TF over GST control)"
same,binding signal,ETV5,"1.39 fold enrichment (6-mer frequency, TF over GST control)"
same,binding signal,HSF1,"1.13 fold enrichment (6-mer frequency, TF over GST control)"
same,binding signal,SPIC,"1.22 fold enrichment (6-mer frequency, TF over GST control)"
same,binding signal,ELF4,"1.4 fold enrichment (6-mer frequency, TF over GST control)"
same,binding signal,ELK4,"1.37 fold enrichment (6-mer frequency, TF over GST control)"
same,binding signal,ETV2,"1.28 fold enrichment (6-mer frequency, TF over GST control)"
same,binding signal,ELF3,"1.24 fold enrichment (6-mer frequency, TF over GST control)"
same,binding signal,CRX,"1.12 fold enrichment (6-mer frequency, TF over GST control)"
same,binding signal,ETV1,"1.34 fold enrichment (6-mer frequency, TF over GST control)"
